Screening results from PubChem BioAssay.
Peg3 promoter = inhibitors of Peg3 promoter; HeLa PEG-Prom luciferase reporter, luminescence, overnight; inhibition, % at 20 µM; hit rate 1.7% among 360,000;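 active means inhibition of at least 50% at 20 µM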
KKLEB cytotox = counter-screen for CF NF-kB inhibitors: cytotoxicity. KKLEB CF airway cells viability, ATPlite luminescence, overnight; active compounds read low; cells stimulated with P. aeruginosa culture filtrate. activity change (cytotoxicity), % at 5 µM. AID 602141. hit rate 0.36% among 360,000;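 active means corrected activity change at or below -50% at 5 µM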
TWEAK-Fn14 inh = TWEAK-Fn14 signaling inhibition | AID 1159606 | hit rate 2% among 360,000 | TWEAK-stimulated Fn14 reporter cells, luciferase luminescence, 8 h | inhibition, % at 10 µM; in the data active means inhibition above about 50%
HIF-2a inh = inhibitors of HIF-2a; hit rate 0.72% among 360,000; AID 624352; 786-0 RCC cells HIF-2a reporter, luciferase luminescence, overnight; inhibition, % at 18.8 µM;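 active means inhibition of the luminescence signal of 40% or more relative to plate controls, in a single-dose primary screen at 18.75 µM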
TROY NFkB inh = TROY signaling inhibition | Q293 LMP1-TROYcd NF-kB luciferase reporter, 4 h | inhibition, % at 10 µM | hit rate 0.98% among 360,000 | AID 1347056;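 active means compounds whose plate-normalised and pattern-corrected inhibition of the luciferase reporter signal at the single screening dose is 50% or more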
CF NFkB block = blocks PAF-induced NF-kB reporter in cystic fibrosis cells; KKLEB NF-kB-GFP reporter, GFP fluorescence overnight; inhibition, % at 5 µM; hit rate 0.86% among 360,000;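 active means at least 50% inhibition at 5 µM, scaled per plate between neutral and stimulator controls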;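 further: PAF is a Pseudomonas aeruginosa culture filtrate used as stimulus; plate controls were PAF-stimulated DMSO wells for no effect and unstimulated DMSO wells for full effect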
CF NFkB conf = CF NF-kB inhibition confirmation, single concentration; hit rate 64% among 1,300; shares compounds with CF NFkB block; KKLEB CF airway cells, PAF-induced NF-kB-GFP fluorescence, overnight; inhibition, % at 5 µM; in the data active means inhibition above about 40%;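 further: stimulus PAF is a Pseudomonas aeruginosa filtrate and not platelet activating factor; plate controls were DMSO wells with stimulus for no effect and unstimulated DMSO wells for full effect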
* hit, by the source's call. Compounds with a hit are over-represented: about 4% of the library has one in this group of screens.

For O=C(CSC1=NS(=O)(=O)c2ccccc2N1)c1ccccc1 the results were Peg3 promoter -38, KKLEB cytotox 12, TWEAK-Fn14 inh 0, HIF-2a inh -79, TROY NFkB inh -30 and CF NFkB block -10.
For O=C(O)c1ccc(Nc2nc(-c3cc4ccccc4oc3=O)cs2)cc1O the results were Peg3 promoter -6, KKLEB cytotox 9, TWEAK-Fn14 inh 12, HIF-2a inh -38, TROY NFkB inh -46 and CF NFkB block -18.
Cc1ccc(NC2=C(Cl)C(=O)OC2OC(=O)c2ccco2)c(C)c1 (configuration not stated) was read as Peg3 promoter 19, KKLEB cytotox -6, TWEAK-Fn14 inh 13, HIF-2a inh 1, TROY NFkB inh -2 and CF NFkB block 6.
For COc1ccc(C)c2sc(N(CCN(C)C)C(=O)/C=C/c3cccs3)nc12 the results were Peg3 promoter 50*, KKLEB cytotox -35, TWEAK-Fn14 inh -1, HIF-2a inh 8, TROY NFkB inh -38, CF NFkB block 56* and CF NFkB conf 9.
N#Cc1ncc(C(F)(F)F)cc1Sc1ccccc1N was read as Peg3 promoter 11, KKLEB cytotox 7, TWEAK-Fn14 inh 1, HIF-2a inh 19, TROY NFkB inh 12 and CF NFkB block -1.
O=S(=O)(c1ccc(Br)cc1)c1cnc2ccccc2n1 was read as Peg3 promoter 33, KKLEB cytotox -20, TWEAK-Fn14 inh 55*, HIF-2a inh 27, TROY NFkB inh 28, CF NFkB block 57* and CF NFkB conf 49*.
`Cc1cc2c(c(=O)n1Cc1cccnc1)C(Cc1ccccc1)C(C#N)=C(N)O2` (configuration not stated) gave Peg3 promoter 8, KKLEB cytotox -13, TWEAK-Fn14 inh 43, HIF-2a inh 24, CF NFkB block 58* and CF NFkB conf -35.
Screening COc1ccc(CN2CCN(Cc3ccon3)CC2CCO)c(C)c1C (configuration not stated) returned Peg3 promoter -5, KKLEB cytotox 1, TWEAK-Fn14 inh -8, HIF-2a inh 17, TROY NFkB inh -5 and CF NFkB block 2.
For N/C(=N\OC(=O)Cc1ccc(-c2ccccc2)cc1)c1cccc([N+](=O)[O-])c1 the results were Peg3 promoter 13, KKLEB cytotox 0, TWEAK-Fn14 inh 9, HIF-2a inh 9, TROY NFkB inh -5 and CF NFkB block 15.
`COc1cccc(Nc2ncnc3ccc(Br)cc23)c1` gave Peg3 promoter 16, KKLEB cytotox -14, TWEAK-Fn14 inh 63*, HIF-2a inh 11, TROY NFkB inh 35, CF NFkB block 62* and CF NFkB conf 87*.
CS(=O)(=O)c1cnc(-c2ccccc2)nc1Sc1ccc(F)cc1 was read as Peg3 promoter 5, KKLEB cytotox -14, TWEAK-Fn14 inh 13, HIF-2a inh -7, TROY NFkB inh -5 and CF NFkB block 28.
`Cc1c(Cl)cccc1NC(=O)COC(=O)c1c2c(nc3ccccc13)CCN(Cc1ccccc1)C2` gave Peg3 promoter 60*, KKLEB cytotox -22, TWEAK-Fn14 inh 26, HIF-2a inh 17, TROY NFkB inh -14, CF NFkB block 62* and CF NFkB conf 76*.
COc1ccccc1Cn1c(=O)c2ccccc2n2c(Sc3ncnc4sccc34)nnc12 was read as Peg3 promoter 26, KKLEB cytotox -31, TWEAK-Fn14 inh 89*, HIF-2a inh 24, TROY NFkB inh 47, CF NFkB block 72* and CF NFkB conf 48*.
For COc1cccc(NC(=O)Nc2ccc3c(c2)OCO3)c1 the results were Peg3 promoter -307, KKLEB cytotox 0, TWEAK-Fn14 inh -23, HIF-2a inh -233, TROY NFkB inh -55 and CF NFkB block 2.
Cc1ccc(C(=O)c2cncc(Br)c2)cc1 was read as Peg3 promoter -78, KKLEB cytotox -8, TWEAK-Fn14 inh 25, HIF-2a inh -66, TROY NFkB inh 2, CF NFkB block 50* and CF NFkB conf 62*.
`COc1ccc(CCNC(=O)COc2ncnc3ccccc23)cc1OC` gave Peg3 promoter 16, KKLEB cytotox 0, TWEAK-Fn14 inh 4, HIF-2a inh 18, TROY NFkB inh -11 and CF NFkB block 8.
Screening Cc1onc(-c2ccccc2Cl)c1C(=O)Oc1cc(N)n(S(=O)(=O)c2ccc(F)cc2)n1 returned Peg3 promoter 21, KKLEB cytotox -21, TWEAK-Fn14 inh 28, HIF-2a inh 23, TROY NFkB inh 49, CF NFkB block 62* and CF NFkB conf 28.
Screening COC(=O)c1[nH]c2cccc(OC)c2c1NC(=O)CN(C)CC1OCCO1 returned Peg3 promoter 19, KKLEB cytotox 6, TWEAK-Fn14 inh -8, HIF-2a inh 18, TROY NFkB inh 7 and CF NFkB block 2.
Screening Cc1ccc2c(c1)C(=O)C(=O)N2Cc1ccc(C(F)(F)F)cc1 returned Peg3 promoter 3, KKLEB cytotox -18, TWEAK-Fn14 inh -6, HIF-2a inh -13, TROY NFkB inh -7, CF NFkB block 55* and CF NFkB conf 72*.
For COc1ccc(S(=O)(=O)N(C(C)=O)c2ccc(OC(C)=O)c3ccccc23)cc1[N+](=O)[O-] the results were Peg3 promoter 17, KKLEB cytotox -17, TWEAK-Fn14 inh 19, HIF-2a inh 14, TROY NFkB inh 23, CF NFkB block 79* and CF NFkB conf 102*.
Cc1ccc(C)c(NC(=O)CSc2nc(N)c(NC(=O)c3cccs3)c(=O)[nH]2)c1 was read as Peg3 promoter 6, KKLEB cytotox 14, TWEAK-Fn14 inh 11, HIF-2a inh 12, TROY NFkB inh 6 and CF NFkB block -18.
For CCCCCCc1cc2cc(C(=O)OCC)c(=O)oc2cc1O the results were Peg3 promoter 27, KKLEB cytotox -32, TWEAK-Fn14 inh 41, HIF-2a inh -45, TROY NFkB inh 3, CF NFkB block 53* and CF NFkB conf 78*.
For CC(C)CCNC(=O)c1c(CSc2ccccc2)noc1C(=O)NCc1ccccc1 the results were Peg3 promoter -6, KKLEB cytotox 9, TWEAK-Fn14 inh -8, HIF-2a inh -3, TROY NFkB inh 2 and CF NFkB block -14.
Screening O=C(NC(=S)NNC(=O)c1cccs1)c1ccccc1 returned Peg3 promoter -20, KKLEB cytotox 3, TWEAK-Fn14 inh -4, HIF-2a inh -51, TROY NFkB inh -12 and CF NFkB block 1.
